This excerpt belongs to a sample that is enriched for hits.
PRC2 inh = EZH2 (human) methyltransferase inhibition; AID 651548; 0.35% of 57,000 active; inhibition, % at 12.5 µM; PRC2 H3K27 methylation, DELFIA TRF, 1 h;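 active = mean inhibition of replicates at least 50% and every single replicate also reaching 50%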;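 also: dimethyl H3K27 on biotinylated H3 21-44 peptide detected by antibody; plate controls were median neutral control wells for no effect and median positive control wells for full effect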
Target sequence (Q15910 whole entry, looked up): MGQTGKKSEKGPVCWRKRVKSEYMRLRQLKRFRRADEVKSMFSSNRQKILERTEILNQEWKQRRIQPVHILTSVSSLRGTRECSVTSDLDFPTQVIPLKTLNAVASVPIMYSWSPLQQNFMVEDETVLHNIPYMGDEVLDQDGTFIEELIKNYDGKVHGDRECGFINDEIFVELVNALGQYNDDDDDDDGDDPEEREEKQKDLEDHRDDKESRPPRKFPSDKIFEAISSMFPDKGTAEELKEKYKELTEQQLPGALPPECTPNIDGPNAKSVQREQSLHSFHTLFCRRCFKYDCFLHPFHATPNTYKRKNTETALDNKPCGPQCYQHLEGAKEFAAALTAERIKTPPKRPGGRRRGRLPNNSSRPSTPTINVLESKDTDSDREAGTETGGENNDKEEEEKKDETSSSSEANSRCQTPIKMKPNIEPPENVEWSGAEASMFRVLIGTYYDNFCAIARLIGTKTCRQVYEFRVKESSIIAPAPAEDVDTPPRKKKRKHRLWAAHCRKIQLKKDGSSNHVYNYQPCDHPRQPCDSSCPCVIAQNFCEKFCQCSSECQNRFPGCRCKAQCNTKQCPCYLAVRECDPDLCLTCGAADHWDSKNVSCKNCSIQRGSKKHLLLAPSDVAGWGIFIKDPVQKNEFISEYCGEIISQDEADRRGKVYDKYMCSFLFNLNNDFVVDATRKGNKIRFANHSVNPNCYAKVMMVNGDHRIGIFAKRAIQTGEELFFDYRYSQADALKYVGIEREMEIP
* hit, by the source's call.

SMILES | PRC2 inh
O=C(COc1ccc2ccccc2c1)Nc1ccccc1C(=O)Nc1ccccc1 | 1
COc1ccc(C#Cc2ccc3c(c2)[C@]2(C(=O)N3)[C@H](C(=O)O)[C@H]3C(=O)O[C@H](c4ccccc4)[C@H](c4ccccc4)N3[C@@H]2c2ccccc2OCCO)cc1 | 75*
CC(C)(C)[S@@](=O)N1Cc2cc(C(=O)NCCc3ccncc3)nc(-c3cccc(-c4ccc(C#N)cc4)c3)c2[C@H]1CCO | 50*
COc1ccc(Cl)cc1NC(=O)CC(C(=O)O)N1CCNCC1 (stereo not drawn) | -5
COc1cccc(NC(=O)CN(C)S(=O)(=O)c2ccc3ccccc3c2)c1 | 9
COC(=O)c1ccccc1NC(=O)c1cccc(NC(=O)COc2ccccc2)c1C | 17
COc1ccc(OCc2nc3ccccc3n2Cc2c(F)cccc2Cl)cc1 | 28
Cc1cccc(N2C(=O)CC(SCc3nc4ccccc4[nH]3)C2=O)c1 (stereo not drawn) | -1
COC(=O)c1ccccc1NC(=O)CSc1nc(-c2ccccc2)cc(=O)[nH]1 | 5
CC(C)(C)[S@@](=O)N1Cc2cc(C(=O)NCc3ccncc3)nc(-c3cccc(-c4ccc(C#N)cc4)c3)c2[C@H]1CCO | 0
O=C(CCc1ccc(O)cc1)c1c(O)c([C@@H]2O[C@H](CO)[C@@H](O)[C@H](O)[C@H]2O)c(O)c([C@@H]2O[C@H](CO)[C@@H](O)[C@H](O)[C@H]2O)c1O | 11
O=C1C[C@@H](c2ccc(O)cc2)Oc2cc(O)c([C@@H]3O[C@H](CO)[C@@H](O)[C@H](O)[C@H]3O)c(O)c21 | -34
C/C=C1\C(O[C@@H]2O[C@H](CO)[C@@H](O)[C@H](O)[C@H]2O)OC=C(C(=O)OC)C1CC(=O)OC[C@H]1O[C@@H](OCCc2ccc(O)cc2)[C@H](OC(=O)CC2C(C(=O)OC)=COC(O[C@@H]3O[C@H](CO)[C@@H](O)[C@H](O)[C@H]3O)/C2=C\C)[C@@H](O)[C@@H]1O (stereo partly drawn) | 2
COc1cc(Br)cc(/C=N/NC(=O)c2ccccc2O)c1O | 5
CS(=O)(=O)N(CC(=O)Nc1cccnc1)c1cccc(Br)c1 | 15
C[C@H](CO)N1C[C@H](C)[C@H](CN(C)C(=O)CC2CC2)Oc2cc(C3=CCCC3)ccc2S1(=O)=O | 55*
Cc1cccc(C(=O)O)c1NC(=O)C(C)Oc1ccc(Cl)cc1Cl (stereo not drawn) | 4
O=C(O)c1cccc(CSc2n[nH]c(-c3ccc(Cl)cc3)n2)c1 | -22
Clc1nc(Cl)c2cc(Br)ccc2n1 | 32
CCN(CC(=O)Nc1cccc(C(C)=O)c1)S(=O)(=O)c1ccc(Cl)cc1 | 8
COc1ccc(NC(=O)CSc2nnc(C)c(=O)[nH]2)cc1Cl | -13
Cc1cc(N(CC(=O)Nc2cccc(C)c2C)S(C)(=O)=O)ccc1Br | -6
O=C1O[C@H](c2ccccc2)[C@H](c2ccccc2)N2[C@H]1[C@@H](C(=O)O)[C@]1(C(=O)Nc3ccc(C#CCCO)cc31)[C@H]2c1ccccc1OCCO | 23
O=C(Nc1cccc(Cn2cccn2)c1)c1cc(-c2ccncc2)nc2ccc(Br)cc12 | -16
Cc1cc(C)c(S(=O)(=O)N(C)CC(=O)Nc2cccc([N+](=O)[O-])c2)c(C)c1 | -6
SMILES | PRC2 inh
C[C@H]1CN([C@@H](C)CO)S(=O)(=O)c2ccc(Br)cc2O[C@H]1CN(C)Cc1ccc(F)cc1 | 24
O=C(CSc1nc(-c2ccccc2)cc(=O)[nH]1)Nc1cc(C(F)(F)F)ccc1Cl | 64*
Clc1ccc(SCc2csc(-c3ccsc3)n2)cc1 | 63*
CC1CC[C@]2(C(=O)OC3OC(COC4OC(CO)C(O)C(O)C4O)C(O)C(O)C3O)CC[C@]3(C(=O)O)C(=CCC4[C@@]5(C)CC[C@H](OC6OC(C)C(O)C(O)C6O)C(C)(C)C5CC[C@]43C)C2C1C (stereo partly drawn) | 71*
S=C(NCc1ccccc1)NC(Cc1ccccc1)c1ccccc1 (stereo not drawn) | 42
Cc1c(Cl)cccc1NC(=O)c1ccccc1OCC(=O)Nc1ccc2c3c(cccc13)CC2 | -15
CCc1ccccc1N(CC(=O)NC)S(C)(=O)=O | -14
COc1ccc(/C=C/C(=O)O[C@H]2[C@H](OC3C4O[C@]4(CO)[C@H]4C(O[C@@H]5O[C@H](CO)[C@@H](O)[C@H](O)[C@H]5O)OC=C[C@@H]34)O[C@@H](C)[C@H](O)[C@H]2O)cc1 (stereo partly drawn) | 8
O=C(CCCCCCC(=O)Nc1ccccc1O)N/N=C/c1ccc2ccccc2c1O | 19
COC(=O)C(CC#Cc1ccc2c(c1)[C@]1(C(=O)N2)[C@H](C(N)=O)[C@H]2C(=O)O[C@H](c3ccccc3)[C@H](c3ccccc3)N2[C@@H]1c1ccc(O)cc1)C(=O)OC | -32
CC(CC[C@]1(C)C2CCC=C(CO)[C@]2(C)CC[C@H]1C)CC(=O)O (stereo partly drawn) | 15
COC(=O)CCCCCCC(=O)N/N=C/c1ccc(Oc2ccccc2)cc1 | -3
CCOC(=O)c1c(NC(=O)Cn2cnc3ccccc3c2=O)sc2c1CCCC2 | 9
COc1c(OC2OC(CO)C(O)C(O)C2O)ccc(O)c1C(=O)OCc1ccccc1O[C@@H]1O[C@H](CO)[C@@H](O)[C@H](O)[C@H]1O (stereo partly drawn) | 18
O=c1cc(-c2ccc(O)c(O)c2)oc2c(C3O[C@H](CO)[C@H](O)[C@H](O)[C@H]3O)c(O)cc(O)c12 (stereo partly drawn) | 81*
CC(=O)c1c(C)nn(CC(O)COc2ccc(C(=O)c3ccc(Cl)cc3)cc2)c1C (stereo not drawn) | 15
O=C(O)CC(CCc1ccccc1)OC1OC(CO)C(O)C(O)C1O (stereo not drawn) | 98*
O=C(O)COc1ccc(Cl)cc1CO | -5
C#Cc1ccc(OC)c(OC)c1 | -10
COC(=O)C1=C(C)Nc2ncnn2C1c1ccccc1[N+](=O)[O-] (stereo not drawn) | 5
COc1ccc(NC(=O)COc2ccc([N+](=O)[O-])cc2)cc1OC | -4
Cc1ccc(-c2ccc3c(c2)O[C@H](CN(C)Cc2ccc(C(=O)O)cc2)[C@@H](C)CN([C@H](C)CO)S3(=O)=O)cc1 | 50*
COc1ccc(NC(=O)CSc2nc3ccccc3[nH]2)cc1Cl | -23
COc1ccccc1-n1nnnc1SCC(=O)Nc1ccc(Br)cc1 | 12
CCCCOC(=O)c1ccc(N)cc1 | 4
SMILES | PRC2 inh
C[C@@H]1CN([C@@H](C)CO)C(=O)c2cc(NS(=O)(=O)c3cccs3)ccc2O[C@@H]1CN(C)Cc1ccccc1 | 1
CC1(C)CC[C@]2(C(=O)O[C@@H]3O[C@H](CO)[C@@H](O)[C@H](O)[C@H]3O)CC[C@]3(C)C(=CCC4[C@@]5(C)C[C@@H](O)[C@H](O)C(C)(C)C5CC[C@]43C)C2[C@@H]1O (stereo partly drawn) | 68*
C[C@@H]1O[C@@H](O[C@@H]2[C@@H](O)[C@H](OCCc3ccc(O)c(O)c3)O[C@H](CO[C@@H]3OC[C@](O)(CO)[C@H]3O)[C@H]2OC(=O)/C=C/c2ccc(O)c(O)c2)[C@H](O[C@@H]2OC[C@H](O)[C@H](O)[C@H]2O)[C@H](O)[C@H]1O | 68*
O=S(=O)(Nc1ccc(O)c(Sc2nc3ccccc3s2)c1)c1ccccc1 | 2
O=C(O)CCc1ccc(-c2ccc(F)cc2)n1-c1ccc(C(=O)O)cc1 | -3
CC1(CO)C=Cc2c(cc(O)c3c(=O)c(-c4ccc(O)cc4)coc23)O1 (stereo not drawn) | 65*
Cc1cc(Cl)ccc1OC(C)C(=O)Nc1ccc(C(=O)Nc2ccccc2C(=O)O)cc1 (stereo not drawn) | 60*
COc1ccc(-c2ccc(C#N)c(SCC(=O)Nc3cc(OC)c(OC)c(OC)c3)n2)cc1 | -9
COc1cc(O)c2c(c1)OC(c1ccc(O)cc1)CC2=O (stereo not drawn) | -4
Cc1ccccc1C(=O)Nc1cccc(NC(=O)COc2ccccc2Cl)c1 | 0
CC(=O)c1ccc(NC(=O)CCCC(=O)O)cc1 | 0
COC(=O)c1ccccc1NC(=O)CN(c1cc(Cl)c(Cl)cc1Cl)S(C)(=O)=O | -1
O=C(NO)c1cccc(C(=O)N/N=C/c2ccc(O)c(O)c2)c1 | 94*
CC1(C)CC[C@]2(C(=O)O)CC[C@]3(C)C(=CCC4[C@@]5(C)C[C@@H](O)[C@H](O)C(CO)(CO)C5CC[C@]43C)C2[C@@H]1O (stereo partly drawn) | 44
COc1ccc(C(=O)CSc2nnc(-c3ccccc3)n2-c2ccc(Br)cc2)cc1 | 14
CC12CC(c3ccoc3)OC(=O)C1CCC1(C)C2C2OC(=O)C1(O)C1OC21 (stereo not drawn) | 10
CC(Sc1nc(-c2ccccc2)c(C#N)c(=O)[nH]1)C(=O)Nc1ccc(Cl)cc1 (stereo not drawn) | 46
O=C(COc1ccc(Cl)cc1Cl)Nc1ccccc1CO | -12
COC(=O)c1ccccc1NC(=O)Cn1ccc([N+](=O)[O-])n1 | 24
COC(=O)CCCCCCC(=O)N/N=C/c1ccc(-c2ccccc2)c(F)c1 | 60*
O=C(CSc1nc2sc3c(c2c(=O)[nH]1)CCCC3)N(c1ccccc1)c1ccccc1 | 31
C[C@@H]1O[C@@H](O[C@H]2[C@H](O[C@H]3CC[C@@]4(C)C(CC[C@]5(C)C4CC=C4C6CC(C)(C)CC[C@]6(C(=O)O[C@@H]6O[C@H](CO[C@@H]7O[C@H](CO)[C@@H](O[C@@H]8O[C@@H](C)[C@H](O)[C@@H](O)[C@H]8O)[C@H](O)[C@H]7O)[C@@H](O)[C@H](O)[C@H]6O)CC[C@]45C)[C@]3(C)CO)OC[C@H](O)[C@@H]2O)[C@H](O)[C@H](O)[C@H]1O (stereo partly drawn) | 20
CCN(CC(=O)Nc1ccc(OC)c(Cl)c1)S(=O)(=O)c1ccc2ccccc2c1 | 33
